Reference: PubChem BioAssay AID1159580 (chemical genetic matrix, 2015)
Several values for one entry are separate records, joined by “and”; a condition that tells them apart may be missing. Equal values may be shown once. Among all 5,500 compounds or so, about 2,000 (36%) were called active. Roughly 18% stayed inconclusive and do not appear here. Cut-off read from the data, not from the text of the source: active = normalized growth mostly below about 0.91 (no sharp cut-off); inconclusive = no clear call, values can overlap the other calls; inactive = mostly above about 0.92. The list shows a part of the results.

Assay: chemical genetic growth profiling, strain panel (AID 1159580);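 note: tested at 20 µM; growth read once vehicle control cultures reached saturation at 30 °C; 1 = growth at the plate median or of vehicle wells; lower values mean less growth of the strain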
Settings: S. cerevisiae deletion strains, growth OD

Measured: normalized growth

CC1(C)O[C@@H]2CC3C4C[C@H](F)C5=CC(=O)C=CC5(C)C4C(O)CC3(C)[C@]2(C(=O)CO)O1 (stereo partly drawn)
inactive: locus YAL013W, strain DEP1, stronger effect = lower value 1.02 | locus YAL021C, strain ccr4, stronger effect = lower value 1 | locus YAL026C, strain drs2, stronger effect = lower value 0.993 | locus YAL030W, strain snc1, stronger effect = lower value 0.992 | locus YBL061C, strain skt5, stronger effect = lower value 0.979 | locus YBR009C, strain hhf1, stronger effect = lower value 1.01 | locus YBR021W, strain FUR4, stronger effect = lower value 1.02 | locus YBR023C, strain chs3, stronger effect = lower value 0.987 | locus YBR171W, strain sec66, stronger effect = lower value 0.985 | locus YBR229C, strain ROT2, stronger effect = lower value 1.02 | locus YBR231C, strain swc5, stronger effect = lower value 1 | locus YBR279W, strain paf1, stronger effect = lower value 0.976 | locus YCL011C, strain gbp2, stronger effect = lower value 0.982 | locus YCL016C, strain dcc1, stronger effect = lower value 0.96 | locus YCL029C, strain bik1, stronger effect = lower value 0.989 | locus YCL069W, strain vba3, stronger effect = lower value 0.995 | locus YCR088W, strain abp1, stronger effect = lower value 0.992 | locus YDL005C, strain med2, stronger effect = lower value 0.973 | locus YDL035C, strain GPR1, stronger effect = lower value 1.02 | locus YDL040C, strain nat1, stronger effect = lower value 0.983 | locus YDL074C, strain BRE1, stronger effect = lower value 1.04 | locus YDL101C, strain DUN1, stronger effect = lower value 1.02 | locus YDL134C, strain PPH21, stronger effect = lower value 1.02 | locus YDL185W, strain tfp1, stronger effect = lower value 0.991 | locus YDL192W, strain arf1, stronger effect = lower value 1.01 | locus YDR001C, strain nth1, stronger effect = lower value 0.983 | locus YDR069C, strain doa4, stronger effect = lower value 1 | locus YDR101C, strain arx1, stronger effect = lower value 1 | locus YDR137W, strain rgp1, stronger effect = lower value 1 | locus YDR159W, strain sac3, stronger effect = lower value 0.982 | locus YDR162C, strain NBP2, stronger effect = lower value 1.01 | locus YDR195W, strain ref2 0.997 | locus YDR297W, strain sur2, stronger effect = lower value 1 | locus YDR318W, strain mcm21, stronger effect = lower value 0.996 | locus YDR334W, strain swr1, stronger effect = lower value 0.985 | locus YDR335W, strain msn5, stronger effect = lower value 0.975 | locus YDR388W, stronger effect = lower value 0.99 | locus YDR392W, strain spt3, stronger effect = lower value 0.917 | locus YDR502C, strain sam2, stronger effect = lower value 0.991 | locus YEL003W, strain gim4, stronger effect = lower value 1.02 | locus YEL037C, strain rad23, stronger effect = lower value 0.979 | locus YEL061C, strain CIN8 (second series), stronger effect = lower value 0.987 | locus YEL061C, strain CIN8, stronger effect = lower value 1.01 | locus YER015W, strain faa2, stronger effect = lower value 0.996 | locus YER016W, strain bim1, stronger effect = lower value 0.971 | locus YER110C, stronger effect = lower value 0.988 | locus YER111C, strain swi4, stronger effect = lower value 0.975 | locus YER155C, strain BEM2 (second series), stronger effect = lower value 1.01 | locus YER155C, strain BEM2, stronger effect = lower value 1.01 | locus YER167W, strain BCK2, stronger effect = lower value 1.01 | locus YFR010W, strain ubp6, stronger effect = lower value 1.01 | locus YGL078C, strain dbp3, stronger effect = lower value 0.979 | locus YGL086W, strain mad1, stronger effect = lower value 1.01 | locus YGL167C, strain pmr1, stronger effect = lower value 0.996 | locus YGL173C, strain kem1, stronger effect = lower value 1 | locus YGL227W, strain vid30, stronger effect = lower value 0.988 | locus YGL240W, strain doc1, stronger effect = lower value 1.02 | locus YGL248W, strain PDE1, stronger effect = lower value 1.03 | locus YGL253W, strain hxk2, stronger effect = lower value 0.959 | locus YGR135W, strain pre9, stronger effect = lower value 0.98 | locus YGR252W, strain gcn5, stronger effect = lower value 0.984 | locus YHR013C, strain ard1, stronger effect = lower value 0.957 | locus YHR027C, strain rpn1, stronger effect = lower value 0.99 | locus YHR030C, strain SLT2, stronger effect = lower value 1.01 and 1.02 | locus YHR079C, strain IRE1 (second series), stronger effect = lower value 0.99 | locus YHR079C, strain IRE1, stronger effect = lower value 1.02 | locus YHR094C, strain hxt1, stronger effect = lower value 0.98 | locus YHR129C, strain ARP1, stronger effect = lower value 1.02 | locus YHR142W, strain chs7, stronger effect = lower value 0.941 | locus YHR200W, strain rpn10, stronger effect = lower value 0.998 | locus YIL066C, strain RNR3, stronger effect = lower value 1.02 | locus YIL073C, strain SPO22, stronger effect = lower value 0.999 | locus YIL125W, strain kgd1, stronger effect = lower value 0.99 | locus YIR030C, strain dcg1, stronger effect = lower value 0.998 | locus YJL092W, strain hpr5, stronger effect = lower value 1 | locus YJL095W, strain BCK1 (second series), stronger effect = lower value 0.978 | locus YJL095W, strain BCK1, stronger effect = lower value 1.04 and 1.03 | locus YJL115W, strain asf1, stronger effect = lower value 0.974 | locus YJL129C, strain trk1, stronger effect = lower value 0.953 | locus YJL134W, strain LCB3, stronger effect = lower value 1.01 | locus YJL154C, strain vps35, stronger effect = lower value 0.976 | locus YJL164C, strain tpk1, stronger effect = lower value 0.972 | locus YJL166W, strain qcr8, stronger effect = lower value 1.02 | locus YJL168C, strain set2, stronger effect = lower value 0.993 | locus YJL187C, strain SWE1 (second series), stronger effect = lower value 1.02 | locus YJR043C, strain POL32, stronger effect = lower value 1.02 | locus YJR066W, strain TOR1, stronger effect = lower value 0.954 | locus YJR075W, strain HOC1, stronger effect = lower value 1.03
